# Reference: PubChem BioAssay (NCI)
# This is part of a sample that, as a whole, favours compounds with a hit. Of some 83,000 tested, about 20% had one in any assay.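 Interpretation: 100, growth as untreated; towards 0, rising growth inhibition; 0, no net growth; 0 to -100, cell death. Compounds scoring below 10 were considered active.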 Values without a mark were called inactive. Activity calls are given as the source filed them.
# Test system: HOP-92 NSCLC
# Assay: NCI-60 one-dose screen, 48 h (100 = growth as untreated, 0 = no growth, -100 = all killed)
# Details: 10 µM unless noted
row,SMILES,growth
1,CCN(CC)c1ccc(/C=C2\Oc3ccc(O)c(I)c3C2=O)cc1,81.9%
2,CC1(c2ccc(Cl)cc2)OC(=O)CC(=O)O1,103%
3,Cc1csc(NC(c2ccccc2)c2c(C)nc3ccccn23)n1 (stereo not drawn),68.4%
4,COc1cc(-c2nc(N=Nc3c(O)[nH]c4ccc(Br)cc34)[nH]c(=O)c2C#N)cc(OC)c1OC,92.8%
5,O=C1/C(=C/c2ccc(Cl)cc2)CN(C(=O)CCN2CCC(=NO)CC2)C/C1=C\c1ccc(Cl)cc1,-39.1% (active)
6,Cc1ccc(-c2cc3nc(C(Cl)Cl)nc(-c4ccccc4C)n3n2)cc1,64.7%
7,Nc1cccc(-c2nc3sccn3c2-c2ccnc(NCCNS(=O)(=O)c3ccc(C(F)(F)F)cc3)n2)c1,-6.13% (active)
8,FC(F)(F)c1cccc(-c2cn3c(ccc4ccccc43)n2)c1,102%
9,CCCCCCN1CSC(=S)N(CCCCCC)C1,81.5%
10,Oc1ccc2cc(Br)ccc2c1-c1c(O)ccc2cc(Br)ccc12,20%
11,C=C(C)[C@@H]1C[C@H](O)Cc2cc(F)ccc2N1,95.6%
12,NC1=NC(SCc2ccccc2CCl)c2ncn(Cc3ccccc3CCl)c2N1 (stereo not drawn),24%
13,COc1ccc(C(=O)c2cc(OC)c(OC)c(OC)c2OC)cc1O,60.4%
14,CNc1ccc(Br)c2c1C(=O)c1ccccc1C2=O,80.6%
15,Cc1cc(N/N=C/c2nc(-c3ccccc3)oc2C)c2cc(Br)ccc2n1,71.9%
16,CC(C)(C)n1cc(-c2ccnc(NCCCNS(=O)(=O)c3ccccc3)c2)c(-c2cccc(O)c2)n1,77.7%
17,O=C1Nc2ccc(Cl)cc2C12Nc1cc(Cl)ccc1S2 (stereo not drawn),77.2%
18,O=C1/C(=C/c2ccccc2)CN(C(=O)CCN2CCC(=NO)CC2)C/C1=C\c1ccccc1,77.6%
19,O=[N+]([O-])c1cccc(-c2nc3sccn3c2-c2ccnc(NCCCNS(=O)(=O)c3ccc(Cl)cc3)n2)c1,67.2%
20,Cc1ccc(S(=O)(=O)Nc2c(Br)cc(Br)cc2C(N)=O)cc1,94.4%

row,SMILES,growth
1,CN(C[C@H]1Cc2c(cccc2N2CCN(Cc3ccccn3)CC2)CN1)[C@H]1CCCc2cccnc21,73.2%
2,CC(C)(C)OC(=O)NC(CSCc1ccccc1)C(=O)ON1C(=O)CCC1=O (stereo not drawn),92.4%
3,COc1ccc(-c2ccc(-c3ccc(C(=N)N)s3)s2)cc1Cl,16.5%
4,O=[N+]([O-])c1ccc(C(c2ccccc2)c2ccccc2)cc1,85.9%
5,CCN(CC)c1ccc2[nH]c3c(C(N)=O)cc(=O)c(=O)c=3oc2c1,26%
6,CCNc1nc(S(=O)(=O)CC)nc2ccccc12,104%
7,CCC(=O)Oc1ccc(/C(=C(/C)Cc2cccc(OC)c2)c2ccc(OCCN(C)C)cc2)cc1,67.2%
8,Nc1nc(-c2ccccc2)c(CCCOc2ccc(NC(=O)CBr)cc2)c(=O)[nH]1,99.6%
9,CN(C)CCOC(=O)Nc1ccccc1Cl,89.2%
10,c1ccc(-c2nnc(-c3ccccn3)s2)nc1,89.7%
11,COc1ccc(-c2nc(N3CCCC3=O)sc2Br)cc1OC,113%
12,C=C1CCC2C3(C)COC(c4c(OC)cccc4OC)OC3CCC2(C)C1C/C=C1/C(=O)OCC1O (stereo not drawn),46.7%
13,c1cc2[nH]ncc2cc1-c1nc2ccc3[nH]ncc3c2c2c1CCC2,42.5%
14,COc1ccc2c(c1)[nH]c(=O)c1c3cc(OC)ccc3cn21,45.1%
15,NC(N)=Nc1nc2ccccc2o1,-9.02% (active)
16,Nc1ccc(C(=O)CSc2nc3ccccc3[nH]2)cc1,116%
17,CC(C)(C)n1cc(-c2ccnc(NCCCNS(=O)(=O)c3ccc(F)cc3)c2)c(-c2cccc(O)c2)n1,60.3%
18,COc1ccccc1CNCCCN1C(=O)c2ccc3c4c(ccc(c24)C1=O)C(=O)N(CCCNCCCCNCCCN)C3=O,5.16% (active)
19,O=C(CCl)N(C1CCCCC1)C1CCCCC1,92.8%

# Test system: NCI-H522 lung
# Assay: as above
# Details: 10 µM unless noted
row,SMILES,growth
1,CCN(CC)c1ccc(/C=C2\Oc3ccc(O)c(I)c3C2=O)cc1,22.6%
2,CC1(c2ccc(Cl)cc2)OC(=O)CC(=O)O1,90.1%
3,Cc1csc(NC(c2ccccc2)c2c(C)nc3ccccn23)n1 (stereo not drawn),95.3%
4,COc1cc(-c2nc(N=Nc3c(O)[nH]c4ccc(Br)cc34)[nH]c(=O)c2C#N)cc(OC)c1OC,84.9%
5,O=C1/C(=C/c2ccc(Cl)cc2)CN(C(=O)CCN2CCC(=NO)CC2)C/C1=C\c1ccc(Cl)cc1,-92.1% (active)
6,Cc1ccc(-c2cc3nc(C(Cl)Cl)nc(-c4ccccc4C)n3n2)cc1,69.9%
7,Nc1cccc(-c2nc3sccn3c2-c2ccnc(NCCNS(=O)(=O)c3ccc(C(F)(F)F)cc3)n2)c1,71.6%
8,FC(F)(F)c1cccc(-c2cn3c(ccc4ccccc43)n2)c1,81.8%
9,CCCCCCN1CSC(=S)N(CCCCCC)C1,101%
10,Oc1ccc2cc(Br)ccc2c1-c1c(O)ccc2cc(Br)ccc12,53.9%
11,C=C(C)[C@@H]1C[C@H](O)Cc2cc(F)ccc2N1,93.7%
12,NC1=NC(SCc2ccccc2CCl)c2ncn(Cc3ccccc3CCl)c2N1 (stereo not drawn),-92% (active)
13,COc1ccc(C(=O)c2cc(OC)c(OC)c(OC)c2OC)cc1O,-0.0983% (active)
14,CNc1ccc(Br)c2c1C(=O)c1ccccc1C2=O,98%
15,Cc1cc(N/N=C/c2nc(-c3ccccc3)oc2C)c2cc(Br)ccc2n1,80.6%
16,CC(C)(C)n1cc(-c2ccnc(NCCCNS(=O)(=O)c3ccccc3)c2)c(-c2cccc(O)c2)n1,45%
17,O=C1Nc2ccc(Cl)cc2C12Nc1cc(Cl)ccc1S2 (stereo not drawn),47.1%
18,O=C1/C(=C/c2ccccc2)CN(C(=O)CCN2CCC(=NO)CC2)C/C1=C\c1ccccc1,-61.4% (active)
19,O=[N+]([O-])c1cccc(-c2nc3sccn3c2-c2ccnc(NCCCNS(=O)(=O)c3ccc(Cl)cc3)n2)c1,28.4%
20,Cc1ccc(S(=O)(=O)Nc2c(Br)cc(Br)cc2C(N)=O)cc1,115%

row,SMILES,growth
1,CN(C[C@H]1Cc2c(cccc2N2CCN(Cc3ccccn3)CC2)CN1)[C@H]1CCCc2cccnc21,95.5%
2,CC(C)(C)OC(=O)NC(CSCc1ccccc1)C(=O)ON1C(=O)CCC1=O (stereo not drawn),91.5%
3,COc1ccc(-c2ccc(-c3ccc(C(=N)N)s3)s2)cc1Cl,0.287% (active)
4,O=[N+]([O-])c1ccc(C(c2ccccc2)c2ccccc2)cc1,87%
5,CCN(CC)c1ccc2[nH]c3c(C(N)=O)cc(=O)c(=O)c=3oc2c1,-39.7% (active)
6,CCNc1nc(S(=O)(=O)CC)nc2ccccc12,81.8%
7,CCC(=O)Oc1ccc(/C(=C(/C)Cc2cccc(OC)c2)c2ccc(OCCN(C)C)cc2)cc1,87.6%
8,Nc1nc(-c2ccccc2)c(CCCOc2ccc(NC(=O)CBr)cc2)c(=O)[nH]1,71.8%
9,CN(C)CCOC(=O)Nc1ccccc1Cl,106%
10,c1ccc(-c2nnc(-c3ccccn3)s2)nc1,96.1%
11,COc1ccc(-c2nc(N3CCCC3=O)sc2Br)cc1OC,89.1%
12,C=C1CCC2C3(C)COC(c4c(OC)cccc4OC)OC3CCC2(C)C1C/C=C1/C(=O)OCC1O (stereo not drawn),24.6%
13,c1cc2[nH]ncc2cc1-c1nc2ccc3[nH]ncc3c2c2c1CCC2,6.78% (active)
14,COc1ccc2c(c1)[nH]c(=O)c1c3cc(OC)ccc3cn21,13%
15,NC(N)=Nc1nc2ccccc2o1,107%
16,Nc1ccc(C(=O)CSc2nc3ccccc3[nH]2)cc1,101%
17,CC(C)(C)n1cc(-c2ccnc(NCCCNS(=O)(=O)c3ccc(F)cc3)c2)c(-c2cccc(O)c2)n1,39.1%
18,COc1ccccc1CNCCCN1C(=O)c2ccc3c4c(ccc(c24)C1=O)C(=O)N(CCCNCCCCNCCCN)C3=O,-41.7% (active)
19,O=C(CCl)N(C1CCCCC1)C1CCCCC1,-36.8% (active)
